An excerpt weighted towards active compounds, which were near 3.1% of everything screened.
NadD inh = inhibitors of Staphylococcus aureus NadD | purified NadD enzyme, colorimetric absorbance read-out | inhibition, % at 20 µM | 360,000 compounds, 0.78% hits | AID 602399; in the data active = inhibition above about 26%
Calb FLC = affects C. albicans growth with fluconazole | C. albicans CaCi-2 (fluconazole-resistant clinical isolate) + fluconazole, Alamar Blue growth, 48 h | growth inhibition, % (concentration not given with the values) | 300,000 compounds, 0.57% hits;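 active = growth inhibition above about 58% in most replicates, limit read from the data, passing the limit was not always enough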;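 also: all wells also contain fluconazole at 8 µg/ml as a sub-toxic cotreatment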
FAS TE block = inhibitors of human fatty acid synthase thioesterase domain. recombinant FAS-TE, OMFH fluorogenic substrate, fluorescence endpoint. inhibition, % at 15 µM. 360,000 compounds, 0.67% hits. AID 602261;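 active = compounds whose normalised, plate-corrected inhibition of enzyme fluorescence in the single-dose primary screen is 50% or more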
ATG4B inhibitor = inhibitors of human ATG4B cysteine protease; ATG4B cleavage of LC3-PLA2, NBD-HPC fluorescence, 1 h; inhibition, % at 8.33 µM; 340,000 compounds, 0.51% hits; AID 504462; in the data active = inhibition above about 40%
Target sequence (Q9Y4P1 whole entry, looked up): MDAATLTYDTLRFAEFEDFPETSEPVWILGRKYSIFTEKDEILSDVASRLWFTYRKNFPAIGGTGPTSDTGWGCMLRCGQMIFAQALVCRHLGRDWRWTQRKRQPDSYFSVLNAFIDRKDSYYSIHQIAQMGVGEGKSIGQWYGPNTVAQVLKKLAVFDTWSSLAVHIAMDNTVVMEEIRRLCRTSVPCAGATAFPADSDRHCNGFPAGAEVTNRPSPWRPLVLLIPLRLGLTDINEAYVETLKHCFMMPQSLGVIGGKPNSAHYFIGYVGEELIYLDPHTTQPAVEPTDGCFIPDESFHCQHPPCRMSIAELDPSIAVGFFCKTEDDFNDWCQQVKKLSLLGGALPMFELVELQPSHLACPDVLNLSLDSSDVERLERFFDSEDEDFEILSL
SUMO Mot1 rescue = SUMOylation pathway inhibition by Mot1-301 growth rescue. S. cerevisiae Mot1-301 growth rescue, ATP luminescence, 38.5C; percent above DMSO median, 100 means doubled. growth rescue, % at 18.8 µM. 320,000 compounds, 1% hits;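 active = every valid replicate shows activation above 250% relative to neutral control wells; inactive = the rest, any valid replicate at or below 250%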
Mot1 SUMO dose = SUMO pathway inhibitors in yeast Mot1-301 growth. shares compounds with SUMO Mot1 rescue. S. cerevisiae Mot1-301 galactose growth, ATP luminescence, 24 h; -100 = growth of slx-deleted rescue strain. AID 493004. growth activity, percent, % at 42 µM. 2,300 tested, under 10 active;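 active = Signal drops as the depositor expects, and the fitted half-maximal dose is no more than ten times the top valid tested dose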;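 also: more negative values mean stronger growth rescue toward the control strain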
Large screens that a line does not name were inactive (follow-up assays come after a bar, where shown); ! = a repeat was not active.

Cc1ccc(NC(=O)C(=O)NCC2CCCN2S(=O)(=O)c2cccs2)cc1 (configuration not stated)	SUMO Mot1 rescue 464 | Mot1 SUMO dose inactive
CC(C)c1nc2n[nH]c(N)c2c2c1CCC2	SUMO Mot1 rescue 408.2 | Mot1 SUMO dose inactive
COc1ccccc1N1CCN(C(=O)C2CCN(S(=O)(=O)c3ccc(C)cc3)CC2)CC1	SUMO Mot1 rescue 989.1 | Mot1 SUMO dose inactive
O=C(Nc1ccccn1)C1(c2ccccc2)CCCC1	none
CC(C)(C)C1c2[nH]c3ccccc3c2CCN1Cc1cccc(OCCO)c1 (configuration not stated)	SUMO Mot1 rescue 710 | Mot1 SUMO dose inactive
CCCCN(C)C(=O)CCC(=O)Nc1ccc2nc(N3CCN(C)CC3)cc(C)c2c1	SUMO Mot1 rescue 448.9 | Mot1 SUMO dose inactive
COCCn1c(-c2ccc(Cl)cc2)cnc1SCC(=O)NCCc1ccc(OC)c(OC)c1	SUMO Mot1 rescue 473 | Mot1 SUMO dose inactive
CCC1CCCCN1C(=O)c1cc(COc2ccc(-n3cncn3)cc2)on1 (configuration not stated)	none
COc1cccc(/C=C/C(=O)OCC(=O)Nc2ccc(Cl)cn2)c1	SUMO Mot1 rescue 759.8 (no result: ATG4B inhibitor) | Mot1 SUMO dose inactive
O=C(Nc1ccc(N2CCN(Cc3ccccc3)CC2)cc1)c1ccccc1[N+](=O)[O-]	none
CCOc1ccc(S(=O)(=O)N2CCC(C(=O)N3CCN(c4ccccc4)CC3)CC2)cc1	SUMO Mot1 rescue 487.3 | Mot1 SUMO dose inactive
CC[n+]1c(/C=C(/C)SC)sc2ccccc21	none
FC(F)(F)COc1nc(N2CCOCC2)nc(N(c2ccccc2)c2ccccc2)n1	none (no result: SUMO Mot1 rescue)
COc1ccc(S(=O)(=O)N2CCc3cc4c(cc3C2C)OCCCO4)cc1 (configuration not stated)	SUMO Mot1 rescue 599.9 | Mot1 SUMO dose inactive
COc1ccc(OC)c(CCNC(=O)c2ccc3c(c2)N(Cc2ccc(F)cc2)CCS3)c1	SUMO Mot1 rescue 365 | Mot1 SUMO dose inactive
N=c1c2c(n(Cc3ccc(Cl)c(Cl)c3)c3c1CCC3)CCCC2	SUMO Mot1 rescue active | Mot1 SUMO dose inactive
O=C(CC(c1ccccc1)c1ccccc1)NCCOCc1ccccc1	SUMO Mot1 rescue 403.2 | Mot1 SUMO dose inactive
Cc1ccc(NS(=O)(=O)c2coc(C(N)=O)c2)cc1F	none
COc1ccc(CN2C(=O)c3c(c(C)n(C)c3C)C2C(=O)NC2CCC(C)CC2)cc1 (configuration not stated)	SUMO Mot1 rescue 697 | Mot1 SUMO dose inactive
COc1ccc(-c2cc(C(=O)Nc3ccc(S(=O)(=O)Nc4ncccn4)cc3)c3ccccc3n2)cc1	Calb FLC inconclusive
O=C1CN(C(=O)COC(=O)COc2ccc3c(c2)CCC3)c2ccccc2N1	SUMO Mot1 rescue 586 | Mot1 SUMO dose inactive
CN(C)CCNC(=O)c1c(O)c2c([nH]c1=O)CCCC2	SUMO Mot1 rescue 630 | Mot1 SUMO dose inactive
OCCNCc1c(OCc2ccc(Cl)cc2)ccc2ccccc12	none
Cc1ccc(NC(=O)COC(=O)[C@H](C)NC(N)=O)c(C)c1	none
Oc1c(N=NC(=S)Nc2ccccc2F)c2ccccc2n1Cc1cccc(Cl)c1	none
COc1ccccc1NS(=O)(=O)c1cc(Cl)ccc1OC	SUMO Mot1 rescue 442 | Mot1 SUMO dose inactive
Cc1ccc(S(=O)(=O)N2CCC(C(=O)NC3CC(C)(C)NC(C)(C)C3)CC2)cc1C	none
O=C(Nc1ccccc1)Nc1ccc(S(=O)(=O)N2CCCCC2)cc1	none
COC(=O)c1ccccc1NC(=O)c1cnn2c(C)cc(C)nc12	SUMO Mot1 rescue 892 | Mot1 SUMO dose inactive
Cn1c(SCC(=O)Nc2ccc(Br)cc2)nc(O)cc1=O	none
Cc1ccc2nc(NCCCO)nc(-c3ccccc3)c2c1	none
Cc1sc2ncnc(N3CCC(C(=O)NNC(=O)COc4ccccc4F)CC3)c2c1C	SUMO Mot1 rescue 422 (no result: Calb FLC) | Mot1 SUMO dose inactive
COC(=O)c1ccccc1NC(=S)N(Cc1ccc2c(c1)OCO2)Cc1cc2cc(C)ccc2[nH]c1=O	none
CCn1nc(CC(=O)Nc2ccc(-n3cnnn3)c(C)c2)c2ccccc2c1=O	SUMO Mot1 rescue 724 | Mot1 SUMO dose inactive
Cc1ccc(O)c(C(=O)CC(=O)c2cccc(F)c2)c1	SUMO Mot1 rescue 538 | Mot1 SUMO dose inactive
Cc1cc2c(=Cc3ccc(N(C)C)cc3)c3ccccc3n2[n+]1C	none (no result: Calb FLC, SUMO Mot1 rescue)
CCN(CC)CCOC(=O)c1ccc(N/C=C(/C#N)c2nc(-c3ccc4c(c3)OCO4)cs2)cc1	none
Cc1nnc(NC(=O)c2ccc(-c3cccc(C(F)(F)F)c3)o2)s1	SUMO Mot1 rescue active (no result: Calb FLC) | Mot1 SUMO dose inactive
CCC(C)[C@H](N)c1nnc(SCC(=O)Nc2cccc(Cl)c2)o1 (some centres not stated)	SUMO Mot1 rescue 558 | Mot1 SUMO dose inactive
COc1cc(C(=O)OCC(=O)N2CCNC2=O)cc(Cl)c1OC	none (no result: Calb FLC, SUMO Mot1 rescue)
COc1ccc(OCC(=O)Nc2nc3c(s2)CCCC3)cc1	none (no result: SUMO Mot1 rescue)
Cc1cccc2cc3c(nc12)SC(=NCC1CCCO1)N(Cc1ccco1)C3 (configuration not stated)	none
COc1ccc(C(=O)N2CCC(c3ccccc3)CC2)c(OC)c1OC	none
CC(=O)c1ccc(N2CCN(CC(=O)Nc3cc(C)on3)CC2)cc1	SUMO Mot1 rescue 483 | Mot1 SUMO dose inactive
CN(C)CCNC(=O)c1scc2c1CCCC2	SUMO Mot1 rescue 824 | Mot1 SUMO dose inactive
COc1cc(-c2nnc(COC(=O)C3c4ccccc4Oc4ccccc43)o2)cc(OC)c1OC	none
Cc1ccc(C(=O)Cc2ccccc2)cc1	none (no result: Calb FLC, SUMO Mot1 rescue)
COc1ccc(NC(=O)c2ccc3c(c2)S(=O)(=O)c2ccccc2C3=O)cc1	none
CCNCCNC(=O)c1c(O)c2c([nH]c1=O)CCCC2	SUMO Mot1 rescue active | Mot1 SUMO dose inactive
CCOc1ccc(C)cc1S(=O)(=O)n1nc(C)cc1C	SUMO Mot1 rescue 477 | Mot1 SUMO dose inactive
CCN1CCN(C(=O)c2ccc(CS(=O)(=O)Cc3ccccc3C)o2)CC1	none
CC1(C)CCC(=O)N2CC[C@H]3C[C@H](OC(=O)Nc4ccc(Br)cc4)C[C@@H]1[C@H]32	SUMO Mot1 rescue 805 | Mot1 SUMO dose inactive
COc1ccc(C)cc1S(=O)(=O)N1CCC(C(=O)NCCc2ccccc2)CC1	SUMO Mot1 rescue 413 | Mot1 SUMO dose inactive
CC1CN(S(=O)(=O)c2cccc(C(=O)N=c3sccn3C)c2)CC(C)O1 (configuration not stated)	SUMO Mot1 rescue 396.4 | Mot1 SUMO dose inactive
CC(C)NC(=O)COc1ccc(S(=O)(=O)N(C)Cc2ccccc2)cc1	SUMO Mot1 rescue 363 | Mot1 SUMO dose inactive
COc1ccc(CCNC(=O)Cn2nnc(-c3cccc(OC)c3OC)n2)cc1OC	none
